DT40 TDP1 CPT – qHTS for Inhibitors of human tyrosyl-DNA phosphodiesterase 1 (TDP1): qHTS in cells in presence of CPT | chicken DT40 Tdp1-/-;hTDP1 cells + 20 nM CPT, ATP luminescence, 48 h | Potency, µM (highest dose often 46.2 µM), inactives show at the top dose activity change, negative = growth inhibition, actives largely listed as inhibitors | 12% of 420,000 active; also: potency is read from the fitted curve at half-maximal effect; nearly all actives have a fitted effect of over 55% in size
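Chicken DT40 Tdp1-/- cells complemented with human TDP1, 400 cells/well, exposed to compounds plus 20 nM camptothecin for at least 48 h at 37 C; viability read as ATP content by CellTiter-Glo luminescence.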
TDP1 cell noCPT – qHTS for Inhibitors of human tyrosyl-DNA phosphodiesterase 1 (TDP1): qHTS in cells in absence of CPT; Potency, µM (top dose mostly 46.2 µM), for inactives: at the top dose activity change, negative = growth inhibition, usual class: inhibitors; 15% of 420,000 active; DT40 Tdp1-/- hTDP1 cells, no CPT, ATP luminescence, 48 h; also: potency is read from the fitted curve at half-maximal effect; nearly all actives have a fitted effect of over 55% in size
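Growth kinetics read by CellTiter-Glo luminescence after ≥48 hr at 37 °C. Cells: DT40 Tdp1-/- stably carrying human TDP1, 400 per well, compound exposure in the absence of CPT (DMSO vehicle).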
IL1B secr inh – qHTS for Inhibitors of Inflammasome Signaling: IL-1-beta AlphaLISA Primary Screen; THP-1 LPS/ATP IL-1B secretion, AlphaLISA, 16 h; stronger effect = lower value; AID 743279, 2014; activity change, % at 57.5 µM; 4.7% of 360,000 active; in the data active = activity change below about -50%; inconclusive = mostly about -30% to -49%
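Secreted IL-1B measured by AlphaLISA bead assay after 16 h compound exposure of THP-1 cells; compounds (final up to 57.5 uM) added 1 h before LPS (250 ng/mL) and ATP (1.25 mM) stimulation; lower signal means less secretion.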
HT1080 IDH1KD tx – qHTS for induction of synthetic lethality in tumor cells producing 2HG: qHTS for the HT-1080-IDH1KD cell line; HT-1080 IDH1 knockdown viability, ATP luminescence, 48 h; 2% of 360,000 active; Potency, µM (titrated, usually from 46.1 µM), for the others: at the highest dose activity, negative = toxicity, usual class: cytotoxic; AID 686971, 2013;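 also: potency is read from the fitted curve at half-maximal effect; 0% = DMSO wells and -100% = cell-free medium wells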
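Cytotoxicity counter-line: IDH1KD HT-1080, 48 h, CellTiter-Glo. Curves classed by r2, magnitude and activity.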
HT1080-NT tox – qHTS for induction of synthetic lethality in tumor cells producing 2HG: qHTS for the HT-1080-NT fibrosarcoma cell line; Potency, µM (titrated, usually from 46.1 µM), for the others: at the highest dose activity, negative = less viability, actives largely listed as cytotoxic; HT-1080-NT fibrosarcoma viability, CellTiter-Glo ATP luminescence, 48 h; 1.6% of 360,000 active;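 also: NT is the 2HG producing partner of a matched IDH1 knockdown line; potency is read from the fitted curve at half-maximal effect; 0% = DMSO-treated cells and -100% = media-only wells without cells; nearly all actives have a fitted effect of over 55% in size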
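A 48-hour cytotoxicity screen used HT-1080-NT cells plated 2 hours before compound delivery. ATP-based CellTiter-Glo luminescence measured viability, normalized to DMSO and no-cell controls.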
An asterisk follows results filed as active; [ ] = dose if it differs, or a comment. Most compounds without a hit are left out; they make up all but 19% or so of the library. Unless noted, calls follow the shape of the dose curve; as a rule, active = well fitted curve in the direction sought with a large enough effect; inconclusive = small, poorly fitted or top-dose-only effect, or another doubt; inactive = no such curve, though single readings can be large; an effect the other way counts as inactive or inconclusive. Unless noted, % is scaled to controls: 0 for no effect and ±100 for the full control effect.

Results for COc1ccc2c(c1)OC(C)CN(CC(=O)NCc1cn[nH]c1-c1ccc(F)cc1)C2 (centres undefined) ?
DT40 TDP1 CPT: -1.5%[9.04 µM]; TDP1 cell noCPT: -18.6%

What do the screens show for `O=C(CCCSc1nnnn1-c1cccc2ccccc12)c1ccc(F)cc1`?
DT40 TDP1 CPT: -15.5%; TDP1 cell noCPT: 20.6µM*; IL1B secr inh: -3.6; HT1080 IDH1KD tx: inconclusive; HT1080-NT tox: -4.5%

How did Cc1cc(Cl)ccc1Oc1ccccc1C(=O)CC#N do in these assays?
DT40 TDP1 CPT: -14.8%; TDP1 cell noCPT: -24.2%; IL1B secr inh: 27.2; HT1080 IDH1KD tx: -1.3%; HT1080-NT tox: -3.1%

How did Cc1c(C(=O)NC2CC2)oc2ccc(S(=O)(=O)N3CCCCCC3)cc12 do in these assays?
DT40 TDP1 CPT: inconclusive; TDP1 cell noCPT: inconclusive; IL1B secr inh: 7.1; HT1080 IDH1KD tx: -6.8%; HT1080-NT tox: -11.8%

Results for CCOc1ccc(-c2csc(NC(=O)C3CCCO3)n2)cc1 (centres undefined) ?
DT40 TDP1 CPT: inconclusive; TDP1 cell noCPT: inconclusive; IL1B secr inh: 0.0; HT1080 IDH1KD tx: 1.9%; HT1080-NT tox: -1.9%[9.24 µM]

Results for O=C(CC1c2ccccc2C=C(c2ccsc2)N1c1ccc(-c2cccnc2)cc1)C1CC1 (centres undefined) ?
DT40 TDP1 CPT: inconclusive; TDP1 cell noCPT: 18.4µM*; IL1B secr inh: -13.0; HT1080 IDH1KD tx: -7.6%; HT1080-NT tox: -1.9%

How did Cc1ccc(C)c(CN2CCCN(CC(=O)Nc3ccc(C)c(C)c3)S2(=O)=O)c1 do in these assays?
DT40 TDP1 CPT: inconclusive; TDP1 cell noCPT: 16.4µM*

How did CC(C)Cc1nnc(NC(=O)c2cc(S(=O)(=O)N(C)C)ccc2N2CCCC2)s1 do in these assays?
DT40 TDP1 CPT: 26.7%; TDP1 cell noCPT: -6.8%; IL1B secr inh: -1.7; HT1080 IDH1KD tx: 3.8%; HT1080-NT tox: 3.1%

Results for O=C(CSCc1ccccc1)Nc1cccc(F)c1 ?
DT40 TDP1 CPT: 7.31µM*; TDP1 cell noCPT: inconclusive; IL1B secr inh: 9.5; HT1080 IDH1KD tx: -2.6%; HT1080-NT tox: 1.9%

How did CCOC(=O)Cn1c(CN2CCc3ccccc3C2)nc2c1c(=O)n(C)c(=O)n2C do in these assays?
DT40 TDP1 CPT: 4.11µM*; TDP1 cell noCPT: 4.61µM*; IL1B secr inh: 39.9; HT1080 IDH1KD tx: 1.5%; HT1080-NT tox: 0.0%

Results for CC(=O)C(C(C)=O)C1(O)C(=O)c2ccccc2C1=O ?
DT40 TDP1 CPT: 25.9µM*; TDP1 cell noCPT: 23.1µM*; IL1B secr inh: 20.7; HT1080 IDH1KD tx: 1.2%; HT1080-NT tox: -12.3%

Results for O=C(/C=C/c1ccc2c(c1)OCO2)N1CCN(c2n[nH]c(=O)[nH]c2=O)CC1 ?
DT40 TDP1 CPT: -16.1%; TDP1 cell noCPT: -8.8%; IL1B secr inh: 8.2; HT1080 IDH1KD tx: 6.7%; HT1080-NT tox: 7.9%

How did Cc1nc(C)c(-c2nnc(-c3ccc(C(C)(C)C)cc3)o2)cc1C(=O)NN do in these assays?
DT40 TDP1 CPT: inconclusive; TDP1 cell noCPT: 23.1µM*; IL1B secr inh: 17.8; HT1080 IDH1KD tx: -22.0%; HT1080-NT tox: -13.3%

How did O=C(Nc1cccc(Br)c1)c1ccc2c(c1)SC1=NS(=O)(=O)CCN12 do in these assays?
DT40 TDP1 CPT: 23.1µM*; TDP1 cell noCPT: 29.1µM*; IL1B secr inh: -61.7*; HT1080 IDH1KD tx: 0.0%; HT1080-NT tox: -2.8%

How did C[C@@H]1CCCCO[C@@H](CN(C)C(=O)C2CCCCC2)[C@@H](C)CN([C@H](C)CO)C(=O)c2cc(NC(=O)NC3CCCCC3)ccc2O1 do in these assays?
DT40 TDP1 CPT: 23.1µM*; TDP1 cell noCPT: inconclusive; IL1B secr inh: -15.2; HT1080 IDH1KD tx: -3.2%; HT1080-NT tox: -4.1%

Results for Cc1ccc(C(=O)NCC(=O)OCn2nnc3ccccc3c2=O)cc1 ?
DT40 TDP1 CPT: 6.0%; TDP1 cell noCPT: -3.0%; IL1B secr inh: -2.0; HT1080 IDH1KD tx: -0.7%; HT1080-NT tox: 2.1%[9.24 µM]

Bioassay records from PubChem BioAssay.
